Reference: the supplement of paper PMC9177965
Where “and” joins values, the source holds several entries; their conditions need not be identical. Identical values can stand only once.

System: HT29 RNF43 G659fs (RNF43 659mut, CRISPR-edited)
Assay: cell viability activity relative to DMSO (negative = inhibition); higher = more viable cells (less growth inhibition)
Settings: 5 µM; 96 h
Description: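 Broad Repurposing Library primary screen at a single dose of 5 uM. HT29 sg-Ctrl and HT29 RNF43 G659fs CRISPR-edited isogenic cells were seeded at 2500 cells/well in 384-well plates in duplicate and treated for 96 h. Viability was read by CellTiter-Glo and reported as % activity relative to DMSO, with MG132 as the positive control (negative = growth inhibition).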

Row | SMILES | cell viability activity
1 | CO[C@@H]1[C@H](N(C)C(=O)c2ccccc2)C[C@H]2O[C@]1(C)n1c3ccccc3c3c4c(c5c6ccccc6n2c5c31)C(=O)NC4 | -53.8%
2 | O=C(NOCCO)c1cc(CN2OCCCC2=O)c(F)c(F)c1Nc1ccc(I)cc1F | -76.5%
3 | COc1cccc(-c2cc(F)ccc2[C@H]2Cc3nc(N)nc(C)c3C(=O)N2)n1 | -82.4%
4 | CN1CCN(CCOc2cc(OC3CCOCC3)c3c(Nc4c(Cl)ccc5c4OCO5)ncnc3c2)CC1 | -54.8%
5 | COc1cc(N2CCC(N3CCN(C)CC3)CC2)ccc1Nc1ncc(Cl)c(Nc2ccccc2S(=O)(=O)C(C)C)n1 | -53.9%
6 | CCN(CC)CCCCNc1ncc2cc(-c3c(Cl)cccc3Cl)c(NC(=O)NC(C)(C)C)nc2n1 | -49.6%
7 | Cc1ccc2c(Br)cc(Br)c(OC(=O)c3ccccc3)c2n1 | -27.6%
8 | C#Cc1cccc(Nc2ncnc3cc(OC)c(OCCCCCCC(=O)NO)cc23)c1 | -90.3%
9 | C[C@]1(O)C[C@@H](c2nc(-c3ccc4ccc(-c5ccccc5)nc4c3)c3c(N)nccn32)C1 | -32.5%
10 | O=C(c1cccc(Cl)c1F)N1CCN(Cc2cccc(Nc3nccs3)n2)CC1 | -27.7%
11 | COc1cc(/C=C/C(=O)CC(=O)/C=C/c2ccc(O)c(OC)c2)ccc1O | -87.7%
12 | CNCCCOc1cc(F)c(-c2c(Cl)nc3ncnn3c2N[C@@H](C)C(F)(F)F)c(F)c1 | -72.6%
13 | CCOc1cc2ncc(C#N)c(Nc3ccc(OCc4cccc(F)c4)c(Cl)c3)c2cc1NC(=O)/C=C/CN(C)C | -30.8%
14 | CCNCCCNCCCCNCCCNCC | -31%
15 | Fc1ccc(-n2cc(CCCCN3CCC4(CC3)OCc3ccccc34)c3ccccc32)cc1 | -70.6%
16 | C/C=C1\NC(=O)[C@H]2CSSCC/C=C/[C@H](CC(=O)N[C@H](C(C)C)C(=O)N2)OC(=O)[C@H](C(C)C)NC1=O | -94.9%
17 | CN1CCC[C@@H]1Cc1c[nH]c2ccc(CCS(=O)(=O)c3ccccc3)cc12 | -25.1%
18 | Clc1ccc(C2(c3ccc(-c4cn[nH]c4)cc3)CCNCC2)cc1 | -71.5%
19 | CC(C)CC(=O)Nc1n[nH]c2c1CN(C(=O)C1CCN(C)CC1)C2(C)C | -60.4%
20 | NC1(Cc2ccc(Cl)cc2)CCN(c2ncnc3[nH]ccc23)CC1 | -39.2%

Row | SMILES | cell viability activity
21 | CNCCn1c(=O)c2cc(OC)c(OC)cc2c2cnc3cc4c(cc3c21)OCO4 | -81.7%
22 | CC(C)/N=c1\cc2n(-c3ccc(Cl)cc3)c3ccccc3nc-2cc1Nc1ccc(Cl)cc1 | -75.3%
23 | Nc1ncnc2c1nc(Br)n2[C@@H]1O[C@@H]2COP(=O)(O)O[C@H]2[C@H]1O | -26.8%
24 | O=C(O)c1ccccc1-c1c2cc(I)c(=O)c(I)c-2oc2c(I)c(O)c(I)cc12 | -23%
25 | COc1cccc2c1C(=O)c1c(O)c3c(c(O)c1C2=O)C[C@@](O)(C(=O)CO)C[C@@H]3O[C@H]1C[C@H](N)[C@H](O)[C@H](C)O1 | -94% and -83.9%
26 | CCOC(=O)[C@H](Cc1ccccc1)NC(=O)c1cc(Cl)c(OCCN2CCN(C)CC2)c(Cl)c1O | -34%
27 | COc1ccc(-c2nc(N3CCOCC3)c3sc(CN(C)c4ncc(C(=O)NO)cn4)cc3n2)cn1 | -94.5%
28 | O=C1C(Cl)=C(NCCN2CCOCC2)C(=O)c2ncccc21 | -46.3%
29 | N=C(NCCCCCCNC(=N)NC(=N)Nc1ccc(Cl)cc1)NC(=N)Nc1ccc(Cl)cc1 | -45.1%
30 | COC(=O)C1=C(C#N)NC(C)=C(C(=O)OC(C)C)C1c1cccc([N+](=O)[O-])c1 (stereo not given) | -44.7%
31 | CO[C@@H](C)Cn1c(=O)n(C)c2cnc3ccc(-c4cncc(C(C)(C)O)c4)cc3c21 | -81.7%
32 | CCNC(=O)Nc1ccc(-c2nc3c(c(N4CCOC[C@@H]4C)n2)CCN(C2COC2)C3)cc1 | -36.7%
33 | CCCCc1oc2ccccc2c1C(=O)c1cc(I)c(OCCN(CC)CC)c(I)c1 | -99.4%
34 | Cc1ccc(C(=O)Nc2ccc(CN3CCN(C)CC3)c(C(F)(F)F)c2)cc1C#Cc1cnc2cccnn12 | -86.7%
35 | CCCCC(=O)O[C@H]1CC[C@H]2[C@@H]3CCc4cc(O)ccc4[C@H]3CC[C@]12C | -22.9%
36 | COc1c(C)cnc(Cn2cc(C#CCC(C)(C)O)c3c(Cl)nc(N)nc32)c1C | -42.7%
37 | CC(C)n1nc(-c2ccc3oc(N)nc3c2)c2c(N)ncnc21 | -74.9%
38 | O=C(c1cn(Cc2cncn2Cc2ccc(Br)cc2)cc1-c1cccc2ccccc12)N1CCOCC1 | -42.8%
39 | CN1CCN(CCCN2c3ccccc3Sc3ccc(C(F)(F)F)cc32)CC1 | -34.4%
40 | NC(=O)Nc1cc(-c2cccc(F)c2)sc1C(=O)N[C@H]1CCCNC1 | -79.6%
